For 39 compounds, Percent Effect results are on record in ChEMBL document CHEMBL3988442, “University of Dundee, Small-Polar-MMV Screening Library” (2021).

The structures appear in SMILES notation. Measured potencies and affinities stand elsewhere.

In the assay the target is Protein translocase subunit SecA (Escherichia coli (strain K12)) (UniProt P10408). The experiment in a line: Assay to Identify E. coli SecA ATPase Inhibitors. The class given is functional. Set-up: scale not given: direction of the effect not stated beside the values. Particulars: 30 µM.
Sequence of Protein translocase subunit SecA (Escherichia coli (strain K12)) (P10408 whole entry): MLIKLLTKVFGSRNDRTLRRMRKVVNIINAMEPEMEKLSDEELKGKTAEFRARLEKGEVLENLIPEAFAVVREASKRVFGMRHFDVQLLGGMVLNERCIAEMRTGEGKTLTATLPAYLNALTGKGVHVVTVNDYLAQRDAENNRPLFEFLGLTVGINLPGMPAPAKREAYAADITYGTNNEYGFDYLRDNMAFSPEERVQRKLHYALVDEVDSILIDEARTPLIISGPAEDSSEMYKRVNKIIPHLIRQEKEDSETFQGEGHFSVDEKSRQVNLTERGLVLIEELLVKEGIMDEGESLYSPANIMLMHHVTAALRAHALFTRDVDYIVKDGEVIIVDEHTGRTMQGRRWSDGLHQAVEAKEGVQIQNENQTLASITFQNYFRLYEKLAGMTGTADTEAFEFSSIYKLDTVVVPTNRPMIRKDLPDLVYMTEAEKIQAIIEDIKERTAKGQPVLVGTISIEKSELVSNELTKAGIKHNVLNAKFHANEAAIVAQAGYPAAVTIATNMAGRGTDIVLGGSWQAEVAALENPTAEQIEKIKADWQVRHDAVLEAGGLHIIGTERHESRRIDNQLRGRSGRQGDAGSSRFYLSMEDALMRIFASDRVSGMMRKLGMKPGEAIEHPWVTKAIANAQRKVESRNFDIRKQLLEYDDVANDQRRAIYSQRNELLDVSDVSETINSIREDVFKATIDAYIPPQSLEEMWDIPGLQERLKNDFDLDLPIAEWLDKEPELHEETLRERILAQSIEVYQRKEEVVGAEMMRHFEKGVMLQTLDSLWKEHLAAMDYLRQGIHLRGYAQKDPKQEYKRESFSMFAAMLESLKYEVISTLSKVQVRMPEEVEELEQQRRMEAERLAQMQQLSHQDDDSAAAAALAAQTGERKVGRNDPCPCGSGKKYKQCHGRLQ
For the compound `Cc1cccc(CN2C(=O)CCC23CCN(Cc2cccn2C)CC3)n1`, the Percent Effect is -2.82%. Under `CN(C(=O)CN1CCOC(Cn2cccn2)C1)c1nccs1` (centres undefined) stands -7.38%. `c1cc(-c2nc(CN3CCn4c(nnc4C4CC4)C3)cs2)cs1`: the Percent Effect worked out at 0.225%. Consider `CS(=O)(=O)NCC1CCCN(C(=O)COCC(F)(F)F)C1` (centres undefined), for which the Percent Effect was -0.972%. Under `COc1ccc(-c2nc(CN3CCc4c(ncn4C)C3)cs2)cc1` stands -0.999%; under `Cc1cccc(CN2CCC3(CCN(c4ccccn4)C3)C2=O)c1` (centres undefined), -2.21%; under `CCCC(C)C(=O)N1CCC(n2cccc2C(=O)OC)CC1` (centres undefined), -6.33%. The same measure for `O=C(NCC1CCOC1)Nc1ccc(OCC(F)(F)F)nc1` (centres undefined): 0.633%; for `Cc1ncc(-c2ccnc(N3CCN(C)CC3)n2)c(-c2cccnc2)n1`: -1.44%. Under `Cc1cc(OCC(=O)N2CCCC(c3noc(C)n3)C2)no1` (centres undefined) stands 2.24%; under `COc1ccc(OCCN(C)C(=O)NC(C)c2nncn2C)cc1` (centres undefined), -4.39%; under `CCc1ccsc1C(=O)N1CCN(C(=O)CC(F)(F)F)CC1`, 2.23%. Regarding `CC(C(=O)N1CCCC1)N1CCC(c2nccn2Cc2cscn2)CC1` (centres undefined), the Percent Effect is -2.34%. Turning to `CCC(=O)N1CCC(O)(c2ncc(OC)nc2OC)CC1`, the Percent Effect is -1.18%.

Regarding `O=C(c1cc(Cl)c2c(c1)OCCO2)N1CCCC(n2cncn2)C1` (centres undefined), the Percent Effect is -2.53%.

Consider `CN(C)CC1CN(Cc2nnc(-c3ccccc3Cl)o2)CCO1` (centres undefined), for which the Percent Effect is -1.11%. Under `Cc1ccc(OCC(O)CN2CCC(Cn3cccn3)CC2)cc1` (centres undefined) stands -0.525%. For `COCCN1CCCN(C(=O)NC(C)Cn2ccnc2)CC1` (centres undefined), the Percent Effect came out at 0.718%. Under `CCc1nc(C2CCCN2C(=O)c2ccoc2C)no1` (centres undefined) stands 2.59%; under `COc1cc(CNCc2ccc(NC(=O)NC(C)C)cc2)cc(OC)c1`, -1.27%. In the case of `Cc1cc(NC(=O)N(CC2CCOC2)C2CC2)no1` (centres undefined), the Percent Effect is -2.1%. Consider `COc1ccc(F)cc1C(=O)N(C)Cc1cc(C)on1`, for which the Percent Effect is -0.183%. The same measure for `CN(C)C(=O)N1C[C@H]2CCC[C@@]2(COc2ccccn2)C1`: -6.8%. `COc1ncc(C2CC(=O)NCc3nc4ccccn4c32)cn1` (centres undefined): the Percent Effect is -5.62%. In the case of `Cn1nc2c(cc1=O)CN(Cc1nc(C(C)(C)C)no1)CC2`, the Percent Effect is -2.61%. Under `Fc1cnc(N2CCOCC3(CCCN(c4nncs4)C3)C2)nc1` (centres undefined) stands -8.43%; under `CN1CCCn2c(nc(CNC(=O)c3ccsc3)cc2=O)C1`, -0.659%. The same measure for `Cc1ccc(-c2nc(CN3CCn4c(nnc4C4CC4)C3)co2)cc1`: -5.43%. Consider `O=c1cc(Cn2cncn2)nc2n1CCCN(CC1CC1)C2`, for which the Percent Effect was -4.98%. On to `CC(c1nc(C2CC2)no1)N1CCN(Cc2ccsc2)CC1` (centres undefined), for which the Percent Effect is -4.58%.

For the compound `O=c1c2ccccc2nc2n1C(CSc1ccc(Cl)cc1Cl)CN2` (centres undefined), the Percent Effect is -1.78%. Under `CCc1cc(O)nc(C2CCCN2C(=O)c2cc(C)no2)n1` (centres undefined) stands -0.0921%; under `CN(C)C(=O)CCC(=O)NCc1cccnc1-n1cnc2ccccc21`, -4.75%. Under `CCc1nccn1C1CCCN(C(=O)Cc2ccc(OC)c(F)c2)C1` (centres undefined) stands -7.36%; under `CC(=O)N1C[C@@H](c2ccsc2)[C@@H]2CN(Cc3ccccc3)CC[C@@H]21`, -3.48%. As to `CN(C)CC1CN(Cc2coc(-c3ccccc3Cl)n2)CCO1` (centres undefined), the Percent Effect was -1.66%.

Take `CCNC(=O)[C@@H]1C[C@@H](NC(=O)Cc2ccncc2)CN1Cc1ccsc1`: the Percent Effect is -12.1%. As to `CC(C)(C)C(O)CN1CCN(C(=O)c2cccc3[nH]ncc23)CC1` (centres undefined), the Percent Effect is -8.1%. Under `CC(C)c1cc(N2CCN(c3ccc(O)cc3)CC2)n2nccc2n1` stands -0.0494%.
